High-throughput results from PubChem BioAssay.
ALOX12 inhib: qHTS Assay for Inhibitors of 12-hLO (12-human lipoxygenase) | Potency, µM (series often up to 57.1 µM), most hits filed as inhibitors | purified 12-hLO, xylenol orange hydroperoxide absorbance | 150,000 compounds, 0.12% hits; active means well fitted inhibition curve with a large enough effect; inconclusive means small, poorly fitted or top-dose-only effect; further: nearly all actives have a fitted effect of over 55% in size
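Purified human 12hLO (150 nM), preincubated 15 min with compound, then 40 uM arachidonic acid for 30 min, room temperature, Hepes pH 7.0 with 0.01% Triton X-100. Hydroperoxide detected by ferrous iron/xylenol orange; 573/405 nm absorbance ratio gives reaction progress.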
LMNA splice mod: qHTS Assay for Modulators of Lamin A Splicing; AID 1487, 2009; 200,000 compounds, 0.01% hits; Potency, µM (doses to about 46.1 µM), actives largely listed as inhibitors; HeLa LMNA splicing GFP/RFP minigene ratio, 48 h; active means well fitted inhibition curve with a large enough effect in the signal ratio, with a control signal flat, not every such curve was filed as active; inconclusive means small, poorly fitted or top-dose-only effect, or effect the other way, or a change in a side signal; the % refers to the signal ratio
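Read-out is the ratio of GFP to DsRed2 object intensity, acquired by 488 nm laser-scanning cytometry on HeLa lamin A-EGFP minigene reporter cells. Compound incubation 48 hrs at 37 °C in Opti-MEM with 2% FBS; DMSO 0.5% final.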
ALDH1A1 inh: qHTS Assay for Inhibitors of Aldehyde Dehydrogenase 1 (ALDH1A1) | Aldehyde dehydrogenase 1A1 (Homo sapiens), P00352 | Purified ALDH1A1, NADH fluorescence, propionaldehyde substrate | Potency, µM (top dose mostly 75.3 µM), actives largely listed as inhibitors | 220,000 compounds, 7.3% hits
Target sequence (P00352 whole entry, looked up): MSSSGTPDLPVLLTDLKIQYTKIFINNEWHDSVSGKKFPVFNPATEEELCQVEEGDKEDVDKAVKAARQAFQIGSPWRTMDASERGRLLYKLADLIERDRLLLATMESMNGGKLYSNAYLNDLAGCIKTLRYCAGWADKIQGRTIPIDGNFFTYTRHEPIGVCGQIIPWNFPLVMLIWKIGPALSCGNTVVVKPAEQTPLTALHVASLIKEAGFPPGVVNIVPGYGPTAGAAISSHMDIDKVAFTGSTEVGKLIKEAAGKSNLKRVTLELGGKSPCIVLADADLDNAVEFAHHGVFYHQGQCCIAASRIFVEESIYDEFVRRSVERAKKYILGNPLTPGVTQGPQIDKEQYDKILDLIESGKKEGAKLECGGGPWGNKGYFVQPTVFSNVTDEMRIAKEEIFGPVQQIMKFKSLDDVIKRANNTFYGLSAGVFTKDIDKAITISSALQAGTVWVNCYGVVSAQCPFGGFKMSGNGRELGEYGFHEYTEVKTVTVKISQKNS
HPGD inh: qHTS Assay for Inhibitors of HPGD (15-Hydroxyprostaglandin Dehydrogenase). 15-hydroxyprostaglandin dehydrogenase [NAD(+)] (Homo sapiens), P15428. purified HPGD, NADH fluorescence kinetic, PGE2 substrate. Potency, µM, hits mostly inhibitors. 150,000 compounds, 4.3% hits
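NADH formation kinetics: reaction with 30 uM PGE2 and 1 mM NAD+ (final), 20 nM enzyme, Tris-HCl pH 8 with Tween 20, after 15 min compound preincubation at room temperature. Fluorescence change, last versus first of five reads.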
PNC assembly inh: High Content Assay for Compounds that inhibit the Assembly of the Perinucleolar Compartment; 140,000 compounds, 3.1% hits; AID 2417, 2010; PC3M PTB-GFP, PNC prevalence imaging, 16 h; stronger effect = lower value; activity change (PNC), negative = inhibition, % at 10 µM;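 active means readout at or below -70, meaning at least 70% loss of cells showing the perinucleolar compartment, a nuclear body marking cancer cells; inconclusive means readout between -30 and a set limit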
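Read-out is percentage of cells bearing a perinucleolar compartment, from automated 20x imaging of fixed, Hoechst-stained PC3M PTB-GFP cells. Cells were seeded 4 h, then exposed 16 h to compound (23 nl of library stock) in duplicate plates.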
Hits are given with their value; [ ] = remark or other dose. Rows were chosen to be rich in hits. Some 10% of all compounds tested hit in one or more screens of this group. Unless noted, the call rests on the fitted dose curve; in most records, active means well fitted inhibition curve with a large enough effect (not every such curve was filed as active); inconclusive means small, poorly fitted or top-dose-only effect, or another doubt; inactive means no such curve, though single readings can be large or run the other way.

For CCS(=O)(=O)CCSc1nc2ccccc2o1 the results were ALOX12 inhib inactive, LMNA splice mod inactive, ALDH1A1 inh inactive, HPGD inh inactive and PNC assembly inh inactive.
`C/C(CC(=O)NCc1ccco1)=N\NC(=O)Cc1cccc2ccccc12` gave ALOX12 inhib inactive, LMNA splice mod inactive, ALDH1A1 inh 13µM, HPGD inh inactive and PNC assembly inh inactive.
`O=C(O)c1ccc(N=C2SCC(=O)N2Cc2ccccc2)cc1` gave LMNA splice mod inconclusive and ALDH1A1 inh 13µM.
COc1ccc(CNC(=O)C/C(C)=N/NC(=O)C23CC4CC(CC(C4)C2)C3)cc1 was read as ALDH1A1 inh 14µM.
`Cc1ccc(S(=O)(=O)N(C)c2ccc(C(=O)N3CCCCC3)cc2)cc1` gave ALOX12 inhib inactive, LMNA splice mod inconclusive, ALDH1A1 inh inactive, HPGD inh 0.398µM and PNC assembly inh inactive.
`CN1C(=O)C(O)(CC(=O)/C=C/c2ccco2)c2ccccc21` (centres undefined) gave LMNA splice mod inactive and ALDH1A1 inh inactive.
Screening CCOC(=O)c1c(NC(=O)CSc2nnc(Cc3ccccc3)o2)sc(C)c1C returned ALOX12 inhib inactive, LMNA splice mod inactive, ALDH1A1 inh 16µM, HPGD inh inactive and PNC assembly inh inactive.
Screening CCCN=Cc1c(CCC)[nH]n(-c2nc3ccccc3s2)c1=O returned ALOX12 inhib inactive, LMNA splice mod inactive, ALDH1A1 inh 14.1µM, HPGD inh inactive and PNC assembly inh inactive.
Screening O=C(Oc1ccc(C(=S)N2CCCCC2)cc1)c1ccccc1 returned LMNA splice mod inactive and ALDH1A1 inh 11µM.
`COC(=O)COc1cccc(NS(=O)(=O)c2ccc(NC(C)=O)cc2)c1` gave ALOX12 inhib inactive, LMNA splice mod inactive, ALDH1A1 inh inactive, HPGD inh inactive and PNC assembly inh -87.9.
O=C(O)c1ccc(SSc2ccc(C(=O)O)cn2)nc1 was read as ALOX12 inhib inactive[11.4 µM], ALDH1A1 inh inconclusive and HPGD inh 3.98µM.
Screening COc1ccc(OC)c(CNC(=O)Nc2cn(CC(C)C)c(=O)c3ccccc23)c1 returned LMNA splice mod inactive.
Screening O=C1C(=O)N(Cc2cccnc2)C(c2ccccn2)/C1=C(/O)c1ccc(Br)cc1 (centres undefined) returned ALOX12 inhib inactive, LMNA splice mod inactive, ALDH1A1 inh inactive, HPGD inh inactive and PNC assembly inh inactive.
For O=C(NC1CCCCCC1)c1cccs1 the results were ALOX12 inhib inactive, LMNA splice mod inactive, ALDH1A1 inh inconclusive, HPGD inh 25.1µM and PNC assembly inh inconclusive.
Screening O=C(CCl)Nc1ccc(N2CCCCCC2)cc1 returned LMNA splice mod inconclusive and ALDH1A1 inh 2.2µM.
CSc1ncc(CO)n1Cc1ccccc1 was read as ALDH1A1 inh inactive.
For COc1ccccc1CNc1ccnc(-c2ccc(C(=O)N(C)C)cc2)n1 the results were LMNA splice mod inactive and ALDH1A1 inh inactive.
Cc1ccc(C2=NOC(=O)/C2=C\C=C\c2ccccc2)cc1 was read as LMNA splice mod inconclusive and ALDH1A1 inh 3.55µM.
`O=C(CNC(=S)N(Cc1ccccc1)Cc1ccccc1F)NCc1ccccc1` gave LMNA splice mod inactive and ALDH1A1 inh 10µM.
O=C(Nc1ccccc1)N1CC[C@@]2(CCCN(C(=O)c3ccco3)C2)C1 was read as ALOX12 inhib inactive, ALDH1A1 inh inconclusive and HPGD inh inactive.
Screening O=C(Cn1c(C(=O)NCC2CCCO2)cc2sccc21)c1ccccc1 (centres undefined) returned ALOX12 inhib inactive, LMNA splice mod inactive, ALDH1A1 inh inactive, HPGD inh inactive and PNC assembly inh inactive.
For Cc1ccc2c(c1)cc(CN(C(=O)N1CCOCC1)C1CCCC1)c1nnnn12 the results were LMNA splice mod inconclusive and ALDH1A1 inh inactive.
CC1=NN(C(N)=S)C(=O)C1N=Nc1ccc(C)cc1C (centres undefined) was read as ALOX12 inhib inactive, LMNA splice mod inactive, ALDH1A1 inh 10µM, HPGD inh inactive and PNC assembly inh inactive.
CCCc1c(O)nc(SC2CC(=O)N(c3cc(OC)ccc3OC)C2=O)[nH]c1=O (centres undefined) was read as ALOX12 inhib inactive, LMNA splice mod inactive, ALDH1A1 inh inactive, HPGD inh inactive and PNC assembly inh inactive.
`Cc1cc(C)c(NC(=O)Nc2ccccc2)c(Cl)c1` gave ALOX12 inhib inactive, LMNA splice mod inactive, ALDH1A1 inh inactive, HPGD inh inactive and PNC assembly inh -114.
N=c1n(CCN2CCCC2)c2ccccc2n1CC(O)c1ccco1 (centres undefined) was read as ALOX12 inhib inactive, LMNA splice mod inactive, ALDH1A1 inh inactive, HPGD inh inactive and PNC assembly inh -92.
Screening CN1C(=O)CC(N2CCN(c3ccc(Cl)cc3)CC2)C1=O (centres undefined) returned ALOX12 inhib inactive, LMNA splice mod inactive, ALDH1A1 inh inactive, HPGD inh inconclusive and PNC assembly inh inactive.
Screening Cc1ccc(CN2CCc3c(OCC(=O)Nc4cccc(C)c4C)cccc3C2=O)cc1 returned ALOX12 inhib inactive, LMNA splice mod inconclusive, ALDH1A1 inh 25µM, HPGD inh inactive and PNC assembly inh inactive.
`COc1cccc(NC(=O)C(C)n2c(=O)cc(C(F)(F)F)c3c(C)nn(C)c32)c1` (centres undefined) gave LMNA splice mod inactive.
`CC(C)(C)OC(=O)N1CCC(c2c(C(=O)NCCCN3CCc4ccccc4C3)cnn2-c2ccccc2)CC1` gave LMNA splice mod inactive.
Screening COc1ccc2c(c1)O[C@@H](c1cccc(C(F)(F)F)c1)[C@H](OC(=O)Nc1ccc(C)c(Br)c1)C2=O returned ALDH1A1 inh inactive and HPGD inh inactive.
COc1ccc(C(=O)OCCN2CCOCC2)cc1 was read as ALOX12 inhib inactive, LMNA splice mod inactive, ALDH1A1 inh inactive, HPGD inh inactive and PNC assembly inh -100.
For Cc1cccc(N2C(N)=NC(N)=NC23CCCCC3)c1 the results were ALOX12 inhib inactive, LMNA splice mod inactive, ALDH1A1 inh inactive, HPGD inh inactive and PNC assembly inh inconclusive.
`Cc1ccc(C)c(Cn2nnc3c(=O)[nH]c(C4CCCN(C(=O)C5CCCCC5)C4)nc32)c1` (centres undefined) gave ALOX12 inhib inactive, LMNA splice mod inactive, ALDH1A1 inh 12.6µM, HPGD inh 6.31µM and PNC assembly inh inactive.
Screening O=C1/C(=C\c2cccnc2)Sc2ccccc21 returned ALOX12 inhib inactive, LMNA splice mod inactive, ALDH1A1 inh inactive, HPGD inh inactive and PNC assembly inh inactive.
